High-throughput results as filed in PubChem.
ROC1-CUL1 inh: inhibitors of human ROC1-CUL1 ubiquitin ligase activity; inhibition, % at 10 µM; 0.6% of 140,000 active; in vitro K48 di-Ub FRET, acceptor:donor ratio, 45 min; AID 1347404; P62877+Q13616; in the data active = inhibition above about 25%
Target sequence (P62877 whole entry, looked up): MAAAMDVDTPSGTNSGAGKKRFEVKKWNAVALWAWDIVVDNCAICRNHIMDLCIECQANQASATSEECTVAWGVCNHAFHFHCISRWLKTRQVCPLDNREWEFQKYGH
Target sequence (Q13616 whole entry, looked up): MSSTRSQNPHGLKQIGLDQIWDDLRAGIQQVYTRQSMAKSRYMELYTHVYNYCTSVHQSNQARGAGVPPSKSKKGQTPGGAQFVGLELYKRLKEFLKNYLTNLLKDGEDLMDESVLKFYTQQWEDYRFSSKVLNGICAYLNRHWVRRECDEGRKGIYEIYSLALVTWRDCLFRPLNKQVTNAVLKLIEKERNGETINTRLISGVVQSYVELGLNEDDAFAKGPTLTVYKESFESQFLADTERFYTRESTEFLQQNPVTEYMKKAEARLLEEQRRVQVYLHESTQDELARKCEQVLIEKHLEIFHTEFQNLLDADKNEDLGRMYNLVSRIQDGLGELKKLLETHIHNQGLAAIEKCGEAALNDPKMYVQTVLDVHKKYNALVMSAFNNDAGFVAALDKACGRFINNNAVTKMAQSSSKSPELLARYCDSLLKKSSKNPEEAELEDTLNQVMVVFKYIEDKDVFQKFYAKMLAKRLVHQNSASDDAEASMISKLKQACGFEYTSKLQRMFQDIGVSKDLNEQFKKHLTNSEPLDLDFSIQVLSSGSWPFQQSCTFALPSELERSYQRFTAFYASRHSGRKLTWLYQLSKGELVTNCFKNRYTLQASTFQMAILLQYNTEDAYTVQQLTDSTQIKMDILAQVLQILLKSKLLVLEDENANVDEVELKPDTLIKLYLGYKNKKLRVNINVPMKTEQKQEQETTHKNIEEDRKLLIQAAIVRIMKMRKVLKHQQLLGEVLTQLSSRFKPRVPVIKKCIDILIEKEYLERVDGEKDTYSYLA
Large screens that a line does not name were inactive. The sample as a whole holds a higher share of hits than the screen did.

C1=C(c2ccc(-c3ccccc3)cc2)N2C(=NN=C(c3ccccc3)C2c2ccccc2)S1 (stereo unspecified)	none
CN(C)c1ccnc2sc3c(=O)[nH]cnc3c12	none
CC1=Nc2c(-c3ccccc3)c(C)nn2C(=O)C1Cc1cccc(C)c1 (stereo unspecified)	none
Cc1ncc2c(c1CNS(=O)(=O)c1cccs1)CCN(C(=O)c1noc3c1CCCC3)C2	none
COCC(=O)Nc1cc(C(=O)NCCCc2cccnc2)cc2nc(-c3ccccc3)n(C)c12	none
Cc1cccc(NC(=O)CN2C(=O)S/C(=C/c3ccc(-c4cc(C(=O)O)ccc4Cl)o3)C2=O)c1	none
CCCc1sc(C(=O)N2CCC3(CC2)OCCO3)cc1Br	none
CCOc1ccccc1CN1CCNC(=O)C1CC(=O)N(C)CC(=O)OC (stereo unspecified)	none
O=C1NC(=Nc2cccc(C(F)(F)F)c2)S/C1=C\c1cc(O)c(O)c(Br)c1	ROC1-CUL1 inh 30.4
CN(C)CCNCC(O)CN1CCn2c3c(c4cc(C5CCCCC5)ccc42)CCCC31 (stereo unspecified)	none
CC(C)c1ccc(CN2CCCC(O)(CN3CCCC3)C2=O)cc1 (stereo unspecified)	none
CCCCc1ccc(NC(=O)c2c(CC)noc2C)cc1	none
COc1cc(CN2CCOCC2)ccc1OCC(O)CN1CCCCCCC1 (stereo unspecified)	none
COc1cccc(/C=N/NC(=O)c2ccc(Cl)c(Cl)c2)c1OS(=O)(=O)c1ccccc1	none
OC(c1ccccc1)c1cn(C2CCN(Cc3ccsc3)CC2)nn1 (stereo unspecified)	none
O=c1/c(=C\c2ccc(O)cc2)sc2n1C(c1cccs1)C1=C(N=2)c2ccccc2CC1 (stereo unspecified)	none
Cc1ccc(S(=O)(=O)ON2C(=O)C3C4C=CC(C4)C3C2=O)cc1 (stereo unspecified)	none
Nc1c(Br)ccc2nsnc12	ROC1-CUL1 inh 104
CC(=O)N=C1C(=O)c2ccccc2C(=O)C1NCCOc1ccccc1 (stereo unspecified)	none
O=C(O)CN1C(=O)/C(=C/c2ccc(F)c(Br)c2)SC1=S	none
N#Cc1ccccc1CN1C(=O)S/C(=C/c2ccc(-c3ccc(Cl)c(C(=O)O)c3)o2)C1=O	ROC1-CUL1 inh 42
CCc1ccc(S(=O)(=O)c2cnc(SCC(=O)Nc3ccc(OC)cc3OC)[nH]c2=O)cc1	none
COc1cc(CNc2ccc(O)cc2)cc(Cl)c1OCc1ccc(Cl)cc1	none
CCc1cccc2c(/C=C3/C(=O)NC(=S)N(CC)C3=O)cn(CCOc3ccccc3Cl)c12	none
COc1ccccc1-n1c(O)c(C=C2C=Nc3ccccc32)c(=O)[nH]c1=S	none
C=CCn1c(CNc2ccc(C)cc2)nnc1SCC(=O)N/N=C/c1cccc(Cl)c1	none
O=C1/C(=C\c2cn(Cc3ccc(F)cc3)c3ccccc23)SC(=Nc2ccccc2)N1CCc1ccccc1	none
O=C(O)CN1C(=O)/C(=C/c2ccccc2C(F)(F)F)SC1=S	none
CCCN1CCC(NC(=O)Cc2cccs2)CC1	none
CC(C)Oc1c(-c2ccco2)c(=O)c1=O	ROC1-CUL1 inh 69
CCOC(=O)c1sc(N2C(=O)C=CC2=O)c(C#N)c1C	ROC1-CUL1 inh 71.8
CNCc1cccc(OCc2ccccc2Cl)c1	none
CC(C)(C)OC1CC(O)CC2C(=O)c3c(O)ccc(O)c3C(=O)C12 (stereo unspecified)	none
CCOc1cccc(CNC(C)(C)CO)c1OCc1ccc(Cl)cc1Cl	none
Cc1c(Cl)cccc1N1C(=O)/C(=C/c2cc(C)n(-c3ccc(C#N)cc3)c2C)C(=O)NC1=S	none
CCn1c(C(=O)OC)c(N)c2c1c1ccccc1n1nnnc21	none
Cc1ccc2occ(/C=N\NC(=O)COc3ccccc3-c3ccnn3-c3ccccc3)c(=O)c2c1	none
CCCNC(=O)c1nnn(-c2ccc(C)c(C)c2)c1C	none
O=C(O)c1ccccc1-c1c2cc(Cl)c(=O)cc-2oc2c1CC(Cl)C(O)=C2 (stereo unspecified)	ROC1-CUL1 inh 128.8
O=C(C1CC(c2cccc(Br)c2)=NO1)N1CCOCC1 (stereo unspecified)	none
Cc1noc(C)c1CCCNC(=O)c1ccc(N2CCCC(CO)C2)nc1 (stereo unspecified)	none
Cc1oc2c(O)c(O)ccc2c(=O)c1Oc1ccc(F)cc1	ROC1-CUL1 inh 56
CCOc1cc(CNc2ccc(C)c(Cl)c2)cc(Cl)c1OCc1ccc(Cl)cc1Cl	none
Cc1ccc(CNc2nc(CN(C)CC3Cc4ccccc4O3)nc3ccccc23)o1 (stereo unspecified)	none
CC1=C(C#N)C(=O)N(CCO)C(=O)/C1=C\c1ccc(-c2ccccc2)o1	none
COC(=O)c1ccc2c(c1)[nH]c(=O)n2Cc1ccc(Cl)cc1	none
CCOC(=O)C1=NN(C(C)=O)C2(CC(=O)N(c3ccc(OCC)cc3)C2=O)C1 (stereo unspecified)	none
CCSc1nnc(NC(=O)OC)s1	none
O=C1C2C(c3ccc(Cl)cc3)OC3(C(=O)c4ccccc4C3=O)C2C(=O)N1c1cccc([N+](=O)[O-])c1 (stereo unspecified)	none
CCOc1ccc(N2C(=O)/C(=C/c3cccn3C)C(=O)NC2=S)cc1	none
NC(=O)N/N=C1\CCCSc2ccccc21	none
CCOC(=O)c1sc(NC(=O)C(F)(F)F)c(C#N)c1C	none
O=C(Nc1cccc(Br)c1)C1C2CCC=CCC/C=C/CCC21 (stereo unspecified)	none
COc1cc(/C=C2/C(=O)NN(c3ccc(C)c(Cl)c3)C2=O)cc(Cl)c1O	none
COc1cccc(C2OC3(C(=O)c4ccccc4C3=O)C3C(=O)N(c4ccc(Br)cc4)C(=O)C23)c1 (stereo unspecified)	none
CCOc1cc(/C=C2\SC(=Nc3cccc(Cl)c3C)NC2=O)cc(Br)c1OC	none
COc1cccc(N2CCN(C(=O)C(C)Oc3ccc(C)cc3)CC2)c1 (stereo unspecified)	none
O=C(Nc1ccc2nc(SCC(=O)N3CCOCC3)sc2c1)c1cccc(Br)c1	ROC1-CUL1 inh 27
COc1ccc(CCNC(=O)c2c(F)c(F)c(F)c(F)c2F)cc1	none
O=C(CSc1nc2scc(-c3ccco3)c2c(=O)n1-c1ccccc1)Nc1ccc2c(c1)OCCO2	none
CCOC(=O)C1=C(C)N=c2s/c(=C\c3cc(OC)ccc3OC)c(=O)n2C1c1ccc(OC)cc1 (stereo unspecified)	none
CCc1ccc(C2C(C(=O)c3ccc4c(c3)CC(C)O4)C(=O)C(=O)N2CCOC)cc1 (stereo unspecified)	none
C(=C\c1n[nH]c2c1CN(c1cc(-n3cccn3)ncn1)CC2)/c1ccccc1	none
CCCn1ncc(-c2ccnc(NC3CC3)n2)c1C	none
CCCC1(C2CCN(C(=O)CCc3cccs3)CC2)NC(=O)N(CCc2ccccn2)C1=O (stereo unspecified)	none
CC(C)(C)c1cc(/C=N/NC(=O)c2cc(-c3ccccc3)n[nH]2)cc(C(C)(C)C)c1O	none
CCOC(=O)C1=C(C)N=c2s/c(=C/c3ccccc3O)c(=O)n2C1c1ccc2c(c1)OCO2 (stereo unspecified)	none
Oc1ccc(NCc2ccc(Cl)cc2)cc1	ROC1-CUL1 inh 94
Cc1ccc(C2C3=C(CCCC3=O)OC(=N)C2C#N)s1 (stereo unspecified)	none
CCOC(=O)NC12C3C4C1C1C2C3C1(Br)C41OCCO1 (stereo unspecified)	none
CCc1cccc(C)c1-n1c(C)cc(/C=C2\C(=O)NC(=S)N(c3ccccc3F)C2=O)c1C	none
O=C1S/C(=C\c2ccc(Cl)cc2)C(=O)N1Cc1ccccc1	none
Cc1ccccc1/C=C1/SC(=Nc2ccccc2)NC1=O	none
COc1cc(/C=C2\C(=O)NN(c3ccccc3)C2=O)cc(Cl)c1OCCCOc1ccc(C)cc1	ROC1-CUL1 inh 92
CC(C)c1c(C(=O)NCC2(N3CCOCC3)CCCCCC2)cnn1-c1nccc(-c2ccco2)n1	none
Cc1ccc(OCCCOc2c(Cl)cc(Cl)cc2/C=C2\C(=O)NN(c3ccccc3)C2=O)cc1	ROC1-CUL1 inh 77
CCOc1ccc(/C=N\Nc2nc(C)c(C(C)=O)s2)cc1	none
Cc1ccc(N(Cc2ccc(C(=O)Nc3ccc(S(=O)(=O)N4CCCCC4)cc3)cc2)S(C)(=O)=O)cc1C	none
COc1ccc(CNC(=O)N=C2CN(CC(C)C)C(=O)c3ccccc32)c(OC)c1	ROC1-CUL1 inh 28.1
CCCCOc1ccc(C2C(C(=O)c3cccs3)C(=O)C(=O)N2Cc2ccco2)cc1 (stereo unspecified)	none
Nc1ccccc1C(=O)Nc1cccc(Cl)c1	none
